Bioassay records as filed in PubChem BioAssay.
Sampled rows, rich in hits. Any-hit rate of the full collection: about 12%.
USP30 block: inhibitors of human USP30 deubiquitinase. inhibition, % at 25 µM. Q70CQ3. AID 1645860. 47,000 tested, 5.3% active. purified USP30, Ub-rhodamine cleavage fluorescence
UCHL1 inh: blocks human UCHL1 ubiquitin-rhodamine cleavage. 47,000 tested, 0.2% active. inhibition, % at 20 µM. P09936. purified UCHL1, Ub-rhodamine cleavage fluorescence
USP17 inh: inhibitors of human USP17 deubiquitinase; purified USP17, Ub-rhodamine cleavage fluorescence, 3 h; inhibition, % at 50 µM; 47,000 tested, 6.5% active; A8MUK1
USP8 block: human USP8 deubiquitinase inhibition; P40818; 47,000 tested, 4.2% active; purified USP8, Ub-rhodamine cleavage fluorescence, 30 min; inhibition, % at 20 µM
USP10 inh: inhibitors of human USP10 deubiquitinase | Q14694 | purified USP10, Ub-rhodamine fluorescence, 60 min | inhibition, % at 20 µM | 47,000 tested, 1.1% active | AID 1645856
Target sequence (Q14694 whole entry, looked up): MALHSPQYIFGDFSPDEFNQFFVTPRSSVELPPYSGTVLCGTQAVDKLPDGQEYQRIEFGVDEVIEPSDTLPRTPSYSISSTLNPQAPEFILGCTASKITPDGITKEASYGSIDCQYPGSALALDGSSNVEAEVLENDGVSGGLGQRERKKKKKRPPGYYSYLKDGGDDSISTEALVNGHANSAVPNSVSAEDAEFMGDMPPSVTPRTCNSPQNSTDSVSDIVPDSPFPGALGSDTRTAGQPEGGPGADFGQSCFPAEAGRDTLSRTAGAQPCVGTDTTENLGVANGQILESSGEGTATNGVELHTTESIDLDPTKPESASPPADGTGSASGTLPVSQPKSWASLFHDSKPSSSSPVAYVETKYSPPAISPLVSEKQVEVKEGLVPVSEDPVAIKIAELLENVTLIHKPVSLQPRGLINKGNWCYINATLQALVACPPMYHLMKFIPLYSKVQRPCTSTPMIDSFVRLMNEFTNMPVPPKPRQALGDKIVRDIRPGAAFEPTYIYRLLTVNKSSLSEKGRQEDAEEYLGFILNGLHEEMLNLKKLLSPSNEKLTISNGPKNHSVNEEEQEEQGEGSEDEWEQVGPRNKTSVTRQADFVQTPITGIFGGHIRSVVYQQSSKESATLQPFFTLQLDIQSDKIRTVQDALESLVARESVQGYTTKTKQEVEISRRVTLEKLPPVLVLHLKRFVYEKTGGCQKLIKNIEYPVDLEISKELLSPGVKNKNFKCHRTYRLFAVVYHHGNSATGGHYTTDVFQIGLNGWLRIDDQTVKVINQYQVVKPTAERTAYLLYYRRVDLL
USP7 block: human USP7 deubiquitinase inhibition | Q93009 | purified USP7, Ub-rhodamine cleavage fluorescence | inhibition, % at 20 µM | 47,000 tested, 0.3% active
A number is an active result. Cut-off read from the data, not from the text of the source: active = inhibition above about 30%; inactive = the rest.

What do the screens show for `COCCCNC(=O)Cn1c(=O)n(-c2ccccc2)c(=O)c2c3c(sc21)CCCC3`?
USP30 block: inactive; UCHL1 inh: inactive; USP17 inh: inactive; USP8 block: inactive; USP10 inh: inactive; USP7 block: inactive

Results for Cn1c(N2CCCC(C(=O)NCc3ccc(F)cc3)C2)cc(=O)n(C)c1=O (centres undefined) ?
USP30 block: inactive; UCHL1 inh: inactive; USP17 inh: inactive; USP8 block: inactive; USP10 inh: inactive; USP7 block: inactive

What do the screens show for `COc1ccc(OCC(=O)N2CCc3cc(-c4noc(C)n4)ccc32)cc1`?
USP30 block: inactive; UCHL1 inh: inactive; USP17 inh: 35; USP8 block: inactive; USP10 inh: inactive; USP7 block: inactive

How did COc1ccc(NC(=O)CC(=O)c2ccc([N+](=O)[O-])cc2)cc1S(=O)(=O)Nc1ccc(Cl)cc1 do in these assays?
USP30 block: 61; UCHL1 inh: inactive; USP17 inh: 38; USP8 block: 58; USP10 inh: 49; USP7 block: inactive

How did COC(=O)c1ccc2c(=O)n(CCCCCC(=O)NCCc3ccccc3Cl)c(=O)[nH]c2c1 do in these assays?
USP30 block: inactive; UCHL1 inh: inactive; USP17 inh: inactive; USP8 block: 42.6; USP10 inh: 52.7; USP7 block: inactive

How did COc1ccccc1CNC(=O)Cc1cn(C)c2ncccc12 do in these assays?
USP30 block: inactive; UCHL1 inh: inactive; USP17 inh: inactive; USP8 block: inactive; USP10 inh: inactive; USP7 block: inactive

How did O=C(COc1cccc(-n2cnnn2)c1)Nc1ccc2c(c1)OCCO2 do in these assays?
USP30 block: inactive; UCHL1 inh: inactive; USP17 inh: inactive; USP8 block: inactive; USP10 inh: inactive; USP7 block: inactive

What do the screens show for `O=C(Nc1ccccc1)c1c(O)c2cnn(Cc3ccccc3)c2[nH]c1=O`?
USP30 block: inactive; UCHL1 inh: inactive; USP17 inh: inactive; USP8 block: 57; USP10 inh: inactive; USP7 block: inactive

Results for Cc1cc2ncc(-c3ccsc3)c(N)n2n1 ?
USP30 block: inactive; UCHL1 inh: inactive; USP17 inh: inactive; USP8 block: inactive; USP10 inh: inactive; USP7 block: inactive

What do the screens show for `O=C(NCc1csc2ccccc12)c1ccc(Cl)cc1`?
USP30 block: 45.4; UCHL1 inh: inactive; USP17 inh: inactive; USP8 block: inactive; USP10 inh: inactive; USP7 block: inactive

Results for CC(C)OC(=O)c1ccc(NC(=O)c2cccc(-n3cnnc3)n2)cc1 ?
USP30 block: inactive; UCHL1 inh: inactive; USP17 inh: inactive; USP8 block: inactive; USP10 inh: inactive; USP7 block: inactive

Results for Cc1nnc(NC(=O)C(=O)c2cc(C)n(-c3ccc(Cl)cc3)c2C)s1 ?
USP30 block: inactive; UCHL1 inh: inactive; USP17 inh: 42.8; USP8 block: 41.0; USP10 inh: inactive; USP7 block: inactive

Results for COc1ccc(Cc2nnc(Nc3cccc(C)c3)[nH]c2=O)cc1OC ?
USP30 block: inactive; UCHL1 inh: inactive; USP17 inh: inactive; USP8 block: inactive; USP10 inh: inactive; USP7 block: inactive

Results for COc1ccc(C(=O)OCC(=O)N2CCC(Cc3ccccc3)CC2)cc1[N+](=O)[O-] ?
USP30 block: 46.5; UCHL1 inh: inactive; USP17 inh: inactive; USP8 block: inactive; USP10 inh: inactive; USP7 block: inactive

How did CCOc1ccccc1-c1nc(-c2cn(Cc3cccc(F)c3)nn2)no1 do in these assays?
USP30 block: inactive; UCHL1 inh: inactive; USP17 inh: inactive; USP8 block: inactive; USP10 inh: inactive; USP7 block: inactive

What do the screens show for `Cn1ccc2ccn(CC(=O)Nc3cccc(Cl)c3)c(=O)c21`?
USP30 block: inactive; UCHL1 inh: inactive; USP17 inh: inactive; USP8 block: inactive; USP10 inh: inactive

What do the screens show for `O=C(NCCN1CCc2ccccc2C1)Nc1ccc(C(F)(F)F)cc1`?
USP30 block: inactive; UCHL1 inh: inactive; USP17 inh: inactive; USP8 block: inactive; USP10 inh: inactive; USP7 block: inactive

Results for O=C(COc1ccc2c(c1)OCO2)Nc1ccc(N2CCOCC2)cc1 ?
USP30 block: inactive; UCHL1 inh: inactive; USP17 inh: inactive; USP8 block: inactive; USP10 inh: inactive; USP7 block: inactive

What do the screens show for `Cc1cc(-c2ccc(S(=O)(=O)NC3CC3)s2)on1`?
USP30 block: inactive; UCHL1 inh: inactive; USP17 inh: inactive; USP8 block: inactive; USP10 inh: inactive; USP7 block: inactive

Results for COc1ccc(OC)c(N(CC(=O)NC2CCCCC2)C(=O)CCC(=O)Nc2ccccn2)c1 ?
USP30 block: 30; UCHL1 inh: inactive; USP17 inh: inactive; USP8 block: inactive; USP10 inh: inactive; USP7 block: inactive

What do the screens show for `Cc1ccc(C(=O)Nc2nc3n(n2)C(c2ccccc2)CC(=O)N3)cc1` (centres undefined)?
USP30 block: inactive; UCHL1 inh: inactive; USP17 inh: 71; USP8 block: inactive; USP10 inh: inactive; USP7 block: inactive

How did O=C(Nc1ccc2[nH]c(=O)[nH]c2c1)C1CC(=O)N(c2cccc3ccccc23)C1 (centres undefined) do in these assays?
USP30 block: inactive; UCHL1 inh: inactive; USP17 inh: inactive; USP8 block: inactive; USP10 inh: inactive; USP7 block: inactive

How did c1ncc(Nc2nccc(C3CCN(Cc4ncc[nH]4)CC3)n2)cn1 do in these assays?
USP30 block: inactive; UCHL1 inh: inactive; USP17 inh: inactive; USP8 block: inactive; USP10 inh: inactive; USP7 block: inactive

Results for O=C(COc1ccc(N2CC(C(=O)NCc3ccc4c(c3)OCO4)CC2=O)cc1)Nc1ccc(Cl)cc1 (centres undefined) ?
USP30 block: inactive; UCHL1 inh: inactive; USP17 inh: 36.1; USP8 block: inactive; USP10 inh: 38.2; USP7 block: inactive

Results for COc1ccc(C(O)CN2CCN(c3ncccn3)CC2)cc1 (centres undefined) ?
USP30 block: inactive; UCHL1 inh: inactive; USP17 inh: inactive; USP8 block: inactive; USP10 inh: inactive; USP7 block: inactive

What do the screens show for `Cc1ccccc1NC(=O)C(NS(=O)(=O)c1ccc2c(c1)OCCO2)C(C)C` (centres undefined)?
USP30 block: inactive; UCHL1 inh: inactive; USP17 inh: 40; USP8 block: inactive; USP10 inh: inactive; USP7 block: inactive

Results for O=C(NCc1ccc2c(c1)OCO2)c1cc(-c2cc(Cl)ccc2O)n[nH]1 ?
USP30 block: 77; UCHL1 inh: inactive; USP17 inh: inactive; USP8 block: 50; USP10 inh: inactive; USP7 block: inactive

What do the screens show for `Cc1cc(N2CCCCC2)nc2ccc(NC(=O)c3ccco3)cc12`?
USP30 block: inactive; UCHL1 inh: inactive; USP17 inh: inactive; USP8 block: 58.1; USP10 inh: inactive; USP7 block: inactive

How did O=C1NCCN1C1CCCN(Cc2nnnn2-c2ccccc2)C1 (centres undefined) do in these assays?
USP30 block: inactive; UCHL1 inh: inactive; USP17 inh: inactive; USP8 block: inactive; USP10 inh: inactive; USP7 block: inactive

How did COc1ccc2[nH]c(C(=O)NC3CCN(Cc4ccccc4)CC3)c(C)c2c1 do in these assays?
USP30 block: inactive; UCHL1 inh: inactive; USP17 inh: inactive; USP8 block: inactive; USP10 inh: inactive; USP7 block: inactive
